Source: PubChem BioAssay (National Center for Advancing Translational Sciences (NCATS))
Most compounds without a hit are left out; they make up all but 2.8% or so of the library.
IP6K1 inhibitor: IP6K1 kinase inhibition; activity change, % (series mostly up to about 58 µM); IP6K1 kinase, ADP-Glo luminescence, 2 h; stronger effect = lower value; 140,000 compounds, 0.81% hits; Q92551; in the data active means activity change below about -25%; further: on the % scale 0 is the no-effect control and ±100 the full control effect
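ADP-Glo luminescence measures ADP made by human IP6K1 during a 2 h RT reaction with ATP/IP6 (mix at 1.3 mM/130 uM); top library doses 57.5 and 19.1 uM final.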
SNCA expr inh: SNCA gene expression inhibition; 140,000 compounds, 0.17% hits; HEK-293 SNCA-luciferase knock-in, luminescence, 24 h; AID 1671194; Potency, µM (top dose mostly 57.2 µM), for the others: at the highest dose activity change, negative = inhibition, actives largely listed as inhibitors;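 further: potency means the concentration at half of the fitted maximal effect; plate controls were DMSO cells for no effect and cell-free wells for full effect; nearly all actives have a fitted effect of over 45% in size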
SNCA viab count: cell viability loss counter-screen | 150,000 compounds, 0.12% hits | HEK-293-SNCA-luc viability, GF-AFC fluorescence, 24 h | AID 1671193 | Potency, µM (series often up to 57.1 µM), without a hit: at the highest dose activity change, negative = cytotoxicity, hits mostly cytotoxic;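 further: potency means the concentration at half of the fitted maximal effect; 0% = DMSO-treated cells and -100% = medium-only wells without cells; nearly all actives have a fitted effect of over 30% in size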
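Cytotoxicity counterscreen: after 24 h compound treatment of genome-edited SNCA-luciferase HEK-293 cells, live-cell protease substrate GF-AFC read by fluorescence after 30 min; activity scaled between DMSO (0%) and medium-only (-100%), curves Hill-fitted.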
KDM5B inh: blocks human KDM5B histone demethylase activity | Q9UGL1 | KDM5B demethylase, FDH-coupled NADH fluorescence (FDH is formaldehyde dehydrogenase) | Potency, µM (titrated, usually from 57.7 µM), usual class: inhibitors | 220,000 compounds, 2.6% hits | AID 1347165; further: potency means the concentration at half of the fitted maximal effect; 0% is about no effect; nearly all actives have a fitted effect of over 70% in size
Target sequence (Q9UGL1 whole entry, looked up): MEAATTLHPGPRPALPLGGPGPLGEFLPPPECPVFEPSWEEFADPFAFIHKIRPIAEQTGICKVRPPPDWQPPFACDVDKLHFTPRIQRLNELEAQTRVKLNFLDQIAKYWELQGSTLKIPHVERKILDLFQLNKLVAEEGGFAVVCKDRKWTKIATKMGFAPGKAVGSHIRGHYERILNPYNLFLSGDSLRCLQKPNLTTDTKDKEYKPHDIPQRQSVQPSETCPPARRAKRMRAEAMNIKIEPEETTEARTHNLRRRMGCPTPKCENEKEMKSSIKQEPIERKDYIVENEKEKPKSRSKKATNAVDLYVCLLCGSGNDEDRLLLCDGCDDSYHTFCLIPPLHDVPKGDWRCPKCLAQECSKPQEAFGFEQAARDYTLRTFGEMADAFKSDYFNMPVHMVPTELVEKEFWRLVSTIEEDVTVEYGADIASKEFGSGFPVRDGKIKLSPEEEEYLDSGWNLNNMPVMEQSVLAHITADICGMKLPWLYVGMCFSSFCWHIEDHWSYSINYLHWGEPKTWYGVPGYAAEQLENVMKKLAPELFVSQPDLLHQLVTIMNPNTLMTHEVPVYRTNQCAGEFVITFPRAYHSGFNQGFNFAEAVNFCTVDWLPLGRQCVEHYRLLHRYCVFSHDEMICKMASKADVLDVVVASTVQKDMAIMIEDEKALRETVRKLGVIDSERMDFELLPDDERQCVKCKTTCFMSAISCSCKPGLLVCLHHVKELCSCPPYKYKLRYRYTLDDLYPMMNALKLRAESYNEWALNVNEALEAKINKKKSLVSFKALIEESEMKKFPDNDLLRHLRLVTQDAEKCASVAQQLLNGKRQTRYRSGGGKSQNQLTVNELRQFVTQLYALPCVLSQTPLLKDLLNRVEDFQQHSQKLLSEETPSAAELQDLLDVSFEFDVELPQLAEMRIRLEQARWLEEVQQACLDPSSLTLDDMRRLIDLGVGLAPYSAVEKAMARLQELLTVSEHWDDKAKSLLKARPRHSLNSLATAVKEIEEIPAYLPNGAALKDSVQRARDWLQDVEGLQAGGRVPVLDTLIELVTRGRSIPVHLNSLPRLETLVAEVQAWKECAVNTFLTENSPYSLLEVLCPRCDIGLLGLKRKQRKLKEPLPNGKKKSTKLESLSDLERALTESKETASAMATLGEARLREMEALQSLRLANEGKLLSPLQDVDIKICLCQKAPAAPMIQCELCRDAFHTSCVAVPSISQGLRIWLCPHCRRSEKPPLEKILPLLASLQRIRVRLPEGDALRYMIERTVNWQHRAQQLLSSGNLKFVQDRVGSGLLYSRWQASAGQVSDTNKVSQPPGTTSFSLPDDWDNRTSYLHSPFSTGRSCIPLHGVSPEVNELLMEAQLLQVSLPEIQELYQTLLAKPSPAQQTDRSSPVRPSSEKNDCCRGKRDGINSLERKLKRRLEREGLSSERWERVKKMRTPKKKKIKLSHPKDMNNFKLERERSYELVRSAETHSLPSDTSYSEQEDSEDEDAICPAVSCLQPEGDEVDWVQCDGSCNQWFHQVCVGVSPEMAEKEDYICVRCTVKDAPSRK
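Inhibition is measured as reduced NADH fluorescence generation from FDH coupling to formaldehyde release. Truncated KDM5BΔAP at 200 nM final acts on H3K4me3 peptide (12.5 µM in substrate mix) in pH 7.5 HEPES buffer with Tween-20, 30 min, room temperature.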
* hit, by the source's call; i = inactive; ? = inconclusive; nt = no result shown; [ ] = another dose, or the depositor's remark. Unless noted, the call rests on the fitted dose curve; in most records, active means well fitted curve in the direction sought with a large enough effect; inconclusive means small, poorly fitted or top-dose-only effect, or another doubt; inactive means no such curve, though single readings can be large; an effect the other way counts as inactive or inconclusive.

SMILES | IP6K1 inhibitor | SNCA expr inh | SNCA viab count | KDM5B inh
COCCNC(=O)c1cnc2c(c1)N(C(=O)Cc1cn(C)c3ccccc13)CCC2 | 6 | -28%[87.6 µM] | -10%[87.6 µM] | ?
COc1ccccc1-c1nc(C(=O)NCc2cccnc2)n2ccccc12 | -10 | 3% | -9% | 89µM*
O=C(c1ccsc1)N1CCc2c(nc3cc[nH]n3c2=O)C1 | 27 | -7% | 8% | 25µM*
O=C(NCCc1nc(-c2cccnc2)no1)C1NCCc2[nH]cnc21 (centres undefined) | 14 | ? | -1% | i
COc1ccc(-c2nc3c(c(=O)[nH]2)CCN(C(=O)COc2ccc(F)c(F)c2)C3)cc1 | 30 | -14% | 3% | 22µM*
Fc1cc(F)cc(Cc2nc3nccc(-c4cccs4)n3n2)c1 | -6 | 11% | -8% | 25µM*
COc1ccc(-c2ccc3nc(-c4cccc(Cl)c4)oc3c2)c(OC)c1OC | -4 | -7% | 10% | 7.9µM*
COc1ncccc1-c1cnc2[nH]cc(CC(=O)Nc3ccccn3)c2c1 | -16 | 67%[87.6 µM] | -23%[87.6 µM] | 35µM*
Cc1cc(C)c(NC(=O)CNC(=O)c2cc3cc(Cl)ccc3nc2C)c(C)c1 | nt | nt | nt | i
Cn1cc(-c2cn(C)c(=O)n3cc(CNc4ccccc4)nc23)cn1 | -8 | 63%[87.6 µM] | -1%[87.6 µM] | i
COc1ccc([C@@H](NC(=O)c2ccc3cccc(F)c3n2)C2CC(O)C2)cn1 (some centres undefined) | 14 | -9% | 4% | 22µM*
Cc1cccc(NC(=O)c2ccccc2NC(=O)c2nc(-c3ccccc3)oc2C)c1 | nt | nt | nt | i
COc1ccc(-c2nc(C3CC3)nc3c2CCN(CC2CC2)CC3)cc1 | 1 | -25% | -13% | ?
O=C1CC2(CCN(CC3CC3)CC2)Oc2ccccc21 | 9 | ? | 1%[87.6 µM] | 32µM*
Cc1ccc(-c2ccc3nnc(CNC(=O)c4cccc(C(F)(F)F)c4)n3n2)cc1 | -3 | ? | -4% | 32µM*
COc1ccc(CC(=O)N2CCc3nc4cc[nH]n4c(=O)c3C2)c(Cl)c1 | 14 | 1% | 0% | ?
O=c1c(-c2ccc(O)cc2)coc2cc(OC3O[C@H](CO)[C@H](O)[C@H](O)[C@H]3O)cc(O)c12 (some centres undefined) | nt | 5.4µM* | -8% | nt
COc1ccccc1-c1cccc(C(=O)N2CCN(C(=O)C3CC3)CC2)c1 | 0 | 10% | 1%[12.5 µM] | nt
Clc1ccc(-c2ccc(CNc3ncn[nH]3)o2)c(Cl)c1 | nt | nt | nt | i
O=C(NCCc1cccnc1)c1ccccc1Cl | nt | nt | nt | i
COc1ccc(NC(=O)Cc2c[nH]c3ncc(-c4ccccc4C)cc23)cc1 | -21 | ? | -16%[87.6 µM] | ?
COc1ncccc1-c1nc(-c2c(C)noc2C)cc2cc(C(C)C)oc12 | -9 | 31%[87.6 µM] | -7%[87.6 µM] | 32µM*
CCc1ccc(N2CC(c3noc(-c4ccc(N(C)C)cc4)n3)CC2=O)cc1 (centres undefined) | 33 | -15% | 0% | 32µM*
OC[C@@H]1O[C@H](CN(Cc2cccc(Cl)c2)Cc2cccc(Cl)c2)[C@H](N2CCN(c3ccccn3)CC2)[C@@H]1O | 18 | -2% | -12% | 25µM*
O=C(c1cccc(F)c1)N1CCC2(CC1)N=C(c1ccc(Cl)cc1)NO2 | 2 | 6% | -4% | 20µM*
SMILES | IP6K1 inhibitor | SNCA expr inh | SNCA viab count | KDM5B inh
CN(C(=O)c1ccc2nc(-c3ccc(F)cc3)cn2c1)C1CCOCC1 | 18 | 44% | -2% | 22µM*
Cc1ccc(NC(=O)Nc2ccc(C)n(CC(=O)Nc3ccc(C)cc3C)c2=O)cc1 | -6 | 116% | 15% | i
CN(C)C[C@@H]1CN(c2ccccn2)C[C@H]1NC(=O)NC(C)(C)C | 4 | 26% | -14% | 32µM*
COCCNC(=O)c1ccc(-c2ccc(N3CCCCCC3)nc2)cc1 | -13 | 183% | -10% | ?
O=C(NCC(F)(F)F)c1cn2cc(-c3ccccc3)sc2n1 | -8 | 169%[87.6 µM] | 2%[87.6 µM] | nt
COc1ccc(-c2cc3nc4c(c(=O)n3[nH]2)CN(S(=O)(=O)c2cccs2)CC4)cc1 | 0 | ? | -1% | ?
COCC(=O)N[C@H]1CO[C@H]2[C@@H]1OC[C@@H]2Nc1nccc(-c2cccc(F)c2)n1 | -5 | 22%[87.6 µM] | -4%[87.6 µM] | 35µM*
O=C(O)CN1CCCC1 | nt | nt | nt | i
COCCNC(=O)Cn1nc(C)c2sc(-c3ccccc3)nc2c1=O | 14 | -4% | -4% | 28µM*
CCc1nnc(CN(CC)C(=O)c2ccc3nc(-c4ccccc4)cn3c2)o1 | -2 | -15% | 3% | 28µM*
CNc1nc2c(s1)C(c1ccccc1F)CC(=O)N2 (centres undefined) | -11 | -9% | -15% | 35µM*
O=C(NCCCc1ccccc1)C1CCCN(Cc2cccc(-c3ccsc3)c2)C1 (centres undefined) | 1 | nt | nt | nt
Cc1nc2cnccn2c1C(=O)NCc1ccc(F)cc1 | 18 | nt | nt | nt
Cc1noc2c(-c3cccc(O)c3)cc(-c3cccs3)nc12 | -20 | -11%[87.6 µM] | -8%[87.6 µM] | 13µM*
Cc1ccc(-c2ccc(CCC(=O)O)n2-c2ccc(C)c(Cl)c2)cc1 | -23 | 49% | 4% | ?
CCCC(O)CN1CCC(=O)N(CC(C)(C)C)Cc2cc3c(cc21)OCO3 (centres undefined) | -5 | nt | nt | nt
O=C(c1ccc2c(c1)OCO2)N1CCC2(CC1)N=C(c1ccc(Cl)cc1)NO2 | 2 | 16% | 22% | 32µM*
COc1ccccc1NC(=O)Cn1c(C)ccc(NC(=O)Nc2ccc(C)cc2)c1=O | -7 | 14% | -22% | 18µM*
CCOC(=O)[C@@H]1CN(C(=O)c2cccc3c2OC(F)(F)O3)[C@H]2c3cccc(F)c3O[C@@H]12 | 23 | nt | nt | nt
CCNC(=O)N1CCc2c(sc3ncnc(NCC)c23)C1 | 4 | -17% | -2% | 32µM*
c1cc2nc(C3CCCCN3)[nH]c2cn1 (centres undefined) | 15 | -19%[87.6 µM] | 15%[87.6 µM] | ?
COc1ccc(-c2cccc(C(=O)NCCc3ccc(Cl)cc3)c2)nn1 | 20 | nt | nt | nt
COCCNC(=O)c1cc(-c2cccc(F)c2)nc2c1cnn2C | 1 | nt | nt | nt
CCc1nn(-c2ccc(OC)cc2)c(Oc2ccccc2F)c1CCC(=O)NC(C)C | -6 | -18% | -18% | i
COc1cccc(-c2ccnc3nc(Cc4ccc(F)cc4)nn23)c1 | 13 | -11% | -14% | 25µM*
COCCn1cc2c3c(cccc31)CN(C(=O)c1cccc(C(F)(F)F)c1)CC2 | 2 | ? | ? | 28µM*
Cc1cccc(NC(=O)Cn2ccn3nc(-c4ccccc4)c(CO)c3c2=O)c1 | 6 | 0% | -6% | ?
CCC(C)(C)C(=O)N1CCC2(CCc3nn(Cc4ccccc4)c(=O)n3CC2)CC1 | -14 | 9% | -2% | nt
CC1c2cc3c(cc2CCN1C(=O)c1ccc(F)cc1F)OCCCO3 (centres undefined) | nt | nt | nt | i
